From PubChem BioAssay (EPA / NIEHS) come the findings set out here.

Activity calls are given as the source filed them. The calls were made as follows: active = hit-call score of the fitted dose curve at least 0.9, where 1 is the maximum; inactive = score below 0.9.

Assay [1] in a line: ATG_CRE_CIS: Attagene CIS-FACTORIAL HepG2 Assay for human cAMP Responsive Element (CRE) binding protein 3 (AID 2282926). Conditions: HepG2 CRE cis-reporter, Attagene multiplexed mRNA; actives raise or lower the signal. A digest of the protocol: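 Human liver HepG2, transient MRTU transfection, 24 h compound exposure. Total RNA → oligo(dT) RT → PCR → 6-FAM primer extension → HpaI cut → CE. Activity called both directions vs DMSO.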

The target of assay [2] is CCAAT/enhancer-binding protein beta (Homo sapiens) (UniProt P17676). Kind of assay: ATG_C_EBP_CIS: Attagene CIS-FACTORIAL HepG2 Assay for human CCAAT/Enhancer Binding Protein (C/EBP) beta (AID 2282927). Conditions: HepG2 Attagene cis-factorial transcription factor reporter; actives raise or lower the signal. Put shortly: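 Chemical-treated HepG2 cells (24 h) bearing cis-regulated reporter constructs were processed for total RNA, then reverse transcription, PCR amplification, fluorescent primer extension and fragment analysis; gain- and loss-of-signal were fitted against DMSO.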
Chain of CCAAT/enhancer-binding protein beta (Homo sapiens) (P17676 whole entry, looked up, the tested form may be a part): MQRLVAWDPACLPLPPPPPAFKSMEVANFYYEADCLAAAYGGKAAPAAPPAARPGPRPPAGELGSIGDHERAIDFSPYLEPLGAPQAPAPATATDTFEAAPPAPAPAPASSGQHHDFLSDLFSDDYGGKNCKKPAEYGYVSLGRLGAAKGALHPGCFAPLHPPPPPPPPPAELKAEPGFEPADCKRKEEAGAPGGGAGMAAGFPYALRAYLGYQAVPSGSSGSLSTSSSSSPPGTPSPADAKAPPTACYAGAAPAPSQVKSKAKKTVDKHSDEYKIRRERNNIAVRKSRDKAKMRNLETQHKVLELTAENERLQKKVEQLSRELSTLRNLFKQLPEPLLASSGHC

Assay [3] concerns the target Aryl hydrocarbon receptor (Homo sapiens) (UniProt P35869). Kind of assay: ATG_Ahr_CIS: Attagene CIS-FACTORIAL HepG2 Assay for human Aryl Hydrocarbon Receptor (Ahr) (AID 2282930). Conditions: HepG2 AhR cis-factorial reporter transcription; actives raise or lower the signal. A digest of the protocol:
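Following 24 h of chemical dosing, transfected HepG2 liver cells with cis-driven reporter units were lysed for RNA; reporter mRNA was quantified via RT-PCR and capillary electrophoresis, and responses fitted bidirectionally from DMSO.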

The nature of assay [4]: ATG_AP_1_CIS: Attagene CIS-FACTORIAL HepG2 Assay for human Activator Protein 1 (AP-1) (AID 2282931). Conditions: HepG2 Attagene cis-factorial AP-1 reporter mRNA; actives raise or lower the signal. Put shortly: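 HepG2 cells transiently transfected with cis-element-driven reporter transcription units, dosed for 24 hours. Reporter mRNA measured by RT-PCR, 6-FAM labelling, HpaI digestion and capillary electrophoresis. Bidirectional fitting against DMSO baseline.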

The nature of assay [5]: ATG_AP_2_CIS: Attagene CIS-FACTORIAL HepG2 Assay for human Activator Protein 2 (AP-2) (AID 2282932). Conditions: HepG2 AP-2 cis-reporter, Attagene transcription factor profiling; actives raise or lower the signal. Put shortly:
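Bidirectional curve fitting against DMSO was applied to reporter mRNA signals from HepG2 cells 24 h after dosing. Cis-promoter reporter units, transiently transfected, were read by RT-PCR plus capillary electrophoresis.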

Assay [6] deals with Retinoic acid receptor alpha (Homo sapiens) (UniProt P10276). Kind of assay: ATG_DR5_RAR_CIS: Attagene CIS-FACTORIAL HepG2 Assay for human Retinoic Acid Receptor Alpha (RARE), DR5 submotif (AID 2282934).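 As to AC50: reporter responds to endogenous RAR alpha beta and gamma in HepG2 not RARA alone.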 Conditions: HepG2 Attagene cis-factorial RARE DR5 reporter, mRNA; actives raise or lower the signal. A digest of the protocol: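 Transfected HepG2 reporter cells are exposed to chemicals for 24 h. Then RNA is extracted and the DR5 element reporter transcript is measured by RT-PCR and capillary electrophoresis, with bidirectional curve fitting relative to DMSO.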
Chain of Retinoic acid receptor alpha (Homo sapiens) (P10276 whole entry, looked up): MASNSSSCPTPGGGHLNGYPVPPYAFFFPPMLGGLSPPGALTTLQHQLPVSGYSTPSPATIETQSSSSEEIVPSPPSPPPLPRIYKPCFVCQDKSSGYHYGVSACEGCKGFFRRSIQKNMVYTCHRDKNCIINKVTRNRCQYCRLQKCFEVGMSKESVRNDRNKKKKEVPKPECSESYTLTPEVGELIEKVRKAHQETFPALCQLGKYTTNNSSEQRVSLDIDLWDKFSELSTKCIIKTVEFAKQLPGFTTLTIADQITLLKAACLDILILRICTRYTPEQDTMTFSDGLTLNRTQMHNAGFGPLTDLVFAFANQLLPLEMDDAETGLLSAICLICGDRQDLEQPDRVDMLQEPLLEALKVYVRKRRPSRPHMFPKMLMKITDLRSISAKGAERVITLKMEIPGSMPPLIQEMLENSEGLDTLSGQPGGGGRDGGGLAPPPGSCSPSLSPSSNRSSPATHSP

In assay [7] the target is Transcription factor E2F1 (Homo sapiens) (UniProt Q01094). Kind of assay: ATG_E2F_CIS: Attagene CIS-FACTORIAL HepG2 Assay for human E2F Transcription Factor 1 (AID 2282935). Conditions: HepG2 Attagene cis-reporter, E2F reporter RNA transcripts; actives raise or lower the signal. A digest of the protocol:
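Multiplexed cis-reporter assay: HepG2, transient transfection, 24 h dosing, mRNA quantitation by labeled RT-PCR and CE.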

Assay [8] in a line: ATG_E_Box_CIS: Attagene CIS-FACTORIAL HepG2 Assay for human Enhancer Box (E-box) (AID 2282936). Conditions: HepG2 E-box cis-reporter transcription, actives raise or lower the signal. A digest of the protocol:
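Multiplexed CIS reporter system in transiently transfected HepG2 cells measures native transcription factor activity. Reporter RNA after 24 h exposure is profiled by RT-PCR-capillary electrophoresis.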

A short description of assay [9]: ATG_M_61_CIS: Attagene CIS-FACTORIAL HepG2 Assay for M61 Transcription Factor (Internal Marker) (AID 2282937). Conditions: HepG2 Attagene CIS-FACTORIAL M61 internal marker reporter; actives raise or lower the signal. A digest of the protocol: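 HepG2 cells transiently transfected with multiplexed cis-promoter reporter units reporting endogenous transcription factor activity, measured 24 h after dosing. Reporter mRNA quantified by RT-PCR and capillary electrophoresis; bidirectional fit against DMSO baseline.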

Assay [10] can be described thus: ATG_EGR_CIS: Attagene CIS-FACTORIAL HepG2 Assay for human Early Growth Response 1 (EGR1) (AID 2282938). The conditions noted are these: HepG2 Attagene CIS-FACTORIAL EGR reporter mRNA; actives raise or lower the signal. A digest of the protocol: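 HepG2 cells transiently transfected with cis-element-driven multiplexed reporter units, dosed for 24 h. EGR1-element reporter mRNA quantified by RT-PCR, 6-FAM labelling, HpaI digestion and capillary electrophoresis; bidirectional fit versus DMSO.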

A short description of assay [11]: ATG_M_19_CIS: Attagene CIS-FACTORIAL HepG2 Assay for M19 Transcription Factor (Internal Marker) (AID 2282939). Conditions: HepG2 Attagene CIS-FACTORIAL M19 internal marker reporter; actives raise or lower the signal. Put shortly:
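HepG2, MRTU transient transfection, 24 h dosing. Total RNA → RT-PCR → 6-FAM primer extension → HpaI digest → CE fluorescence. Bidirectional curve fit, DMSO negative control.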

A short description of assay [12]: ATG_ERE_CIS: Attagene CIS-FACTORIAL HepG2 Assay for Estrogen Response Element (ERE) (AID 2282940). Conditions: HepG2 ERE cis-reporter, Attagene RNA transcript; actives raise or lower the signal. A digest of the protocol: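 After a 24 h chemical treatment, RNA from reporter-transfected HepG2 cells is reverse-transcribed, PCR-amplified and fluorescently labelled. Fragments separated by capillary electrophoresis give reporter signal; DMSO serves as negative control.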

The nature of assay [13]: ATG_Ets_CIS: Attagene CIS-FACTORIAL HepG2 Assay for human Erythroblast Transformation Specific (ETS) (AID 2282941). The conditions noted are these: HepG2 ETS cis-reporter transcription, actives raise or lower the signal. A digest of the protocol:
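HepG2 cells transfected with multiple cis-regulated reporter units measuring endogenous ETS-driven transcription, 24 h after dosing. Reporter mRNA quantified by RT-PCR with capillary electrophoresis; bidirectional fit relative to DMSO.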

In assay [14] the target is Hepatocyte nuclear factor 3-beta (Homo sapiens) (UniProt Q9Y261). Kind of assay: ATG_FoxA2_CIS: Attagene CIS-FACTORIAL HepG2 Assay for human Forkhead box A2 (FOXA2) (AID 2282942). Conditions: HepG2 cis-reporter transcription factor activity, 24 h; actives raise or lower the signal. A digest of the protocol:
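HepG2 transiently transfected with a multiplexed cis-promoter reporter library read endogenous FOXA2 activity. After 24 h compound exposure, reporter mRNA was quantified by RT-PCR, HpaI digestion and capillary electrophoresis. Bidirectional fit against DMSO.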

Assay [15] in a line: ATG_FoxO_CIS: Attagene CIS-FACTORIAL HepG2 Assay for human Forkhead box O (FoxO) (AID 2282943). The conditions noted are these: HepG2 Attagene cis-reporter, FoxO element, mRNA; actives raise or lower the signal. A digest of the protocol: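 24 h chemical exposure, HepG2 with transient cis-MRTU transfection. RNA extraction, oligo(dT) RT, reporter-specific PCR, primer-extension labelling, HpaI digestion, CE fragment analysis; bidirectional fit, DMSO baseline.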

Assay [16] in a line: ATG_GATA_CIS: Attagene CIS-FACTORIAL HepG2 Assay for human GATA Binding Protein (AID 2282944). The conditions noted are these: HepG2 GATA cis-element reporter, Attagene multiplex mRNA; actives raise or lower the signal. A digest of the protocol: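 Cells: HepG2, transiently transfected with cis-regulated reporter transcription units. Exposure: 24 h. Detection: RT-PCR plus capillary electrophoresis of FAM-labeled fragments. Analysis: bidirectional, DMSO as baseline.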

A short description of assay [17]: ATG_GLI_CIS: Attagene CIS-FACTORIAL HepG2 Assay for human Zinc Finger Protein GLI1 (AID 2282945). Conditions: HepG2, Attagene cis-factorial reporter mRNA, GLI element; actives raise or lower the signal. Put shortly: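 HepG2 cells transiently transfected with cis-promoter multiplexed reporter units report endogenous transcription factor activity. After 24 h chemical exposure, reporter mRNA was quantified by RT-PCR, 6-FAM labelling, HpaI digestion and capillary electrophoresis, with bidirectional fitting against DMSO.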

A short description of assay [18]: ATG_CMV_CIS: Attagene CIS-FACTORIAL HepG2 Assay for human CMV (Internal Marker) (AID 2282928).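 Also: endpoint acts as a background internal control marker rather than a target.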 The conditions noted are these: HepG2 CMV promoter reporter, transcription factor profiling; actives raise or lower the signal. A digest of the protocol:
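CMV internal-marker background readout in transiently transfected HepG2 cells bearing cis-regulated reporter units. Reporter mRNA is measured 24 h after dosing by RT-PCR and capillary electrophoresis, with bidirectional fitting against DMSO.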

The nature of assay [19]: ATG_DR4_LXR_CIS: Attagene CIS-FACTORIAL HepG2 Assay for human Liver X Receptor (LXR), DR4 submotif (AID 2282929). Conditions: HepG2 Attagene DR4 cis-reporter, mRNA transcription; actives raise or lower the signal. Put shortly: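 HepG2 cells were transiently transfected with multiple cis-regulated reporter units and dosed for 24 hours. The DR4 reporter mRNA was quantified by RT-PCR, 6-FAM labelling and capillary electrophoresis. Bidirectional fits used DMSO as baseline.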

Assay [20] is described as follows: ATG_BRE_CIS: Attagene CIS-FACTORIAL HepG2 Assay for human Bone Morphogenetic Protein (BMP) Response Element (BRE) (AID 2282933). Conditions: HepG2 BMP response element reporter, Attagene transcription factor profiling; actives raise or lower the signal. Put shortly: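 Fluorescence-labelled reporter cDNA fragments, separated by capillary electrophoresis, gave the signal for this component of a 52-readout multiplex. HepG2 cells were transfected, exposed to chemicals for 24 h, and compared with DMSO using bidirectional fitting.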

Chain of Hepatocyte nuclear factor 3-beta (Homo sapiens) (Q9Y261 whole entry, looked up): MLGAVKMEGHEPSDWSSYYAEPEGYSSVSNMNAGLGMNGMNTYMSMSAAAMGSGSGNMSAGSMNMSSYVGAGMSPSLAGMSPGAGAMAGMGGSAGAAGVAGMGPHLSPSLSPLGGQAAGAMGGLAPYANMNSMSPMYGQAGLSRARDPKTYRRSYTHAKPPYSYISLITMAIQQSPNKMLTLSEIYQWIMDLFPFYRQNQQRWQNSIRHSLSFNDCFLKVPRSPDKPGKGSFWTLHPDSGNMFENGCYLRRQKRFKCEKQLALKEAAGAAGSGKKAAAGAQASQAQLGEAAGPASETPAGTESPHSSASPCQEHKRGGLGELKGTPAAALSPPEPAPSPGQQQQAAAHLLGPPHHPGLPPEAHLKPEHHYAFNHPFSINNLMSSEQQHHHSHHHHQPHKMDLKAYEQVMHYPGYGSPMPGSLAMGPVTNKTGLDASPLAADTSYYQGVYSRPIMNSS
Chain of Aryl hydrocarbon receptor (Homo sapiens) (P35869 whole entry, looked up): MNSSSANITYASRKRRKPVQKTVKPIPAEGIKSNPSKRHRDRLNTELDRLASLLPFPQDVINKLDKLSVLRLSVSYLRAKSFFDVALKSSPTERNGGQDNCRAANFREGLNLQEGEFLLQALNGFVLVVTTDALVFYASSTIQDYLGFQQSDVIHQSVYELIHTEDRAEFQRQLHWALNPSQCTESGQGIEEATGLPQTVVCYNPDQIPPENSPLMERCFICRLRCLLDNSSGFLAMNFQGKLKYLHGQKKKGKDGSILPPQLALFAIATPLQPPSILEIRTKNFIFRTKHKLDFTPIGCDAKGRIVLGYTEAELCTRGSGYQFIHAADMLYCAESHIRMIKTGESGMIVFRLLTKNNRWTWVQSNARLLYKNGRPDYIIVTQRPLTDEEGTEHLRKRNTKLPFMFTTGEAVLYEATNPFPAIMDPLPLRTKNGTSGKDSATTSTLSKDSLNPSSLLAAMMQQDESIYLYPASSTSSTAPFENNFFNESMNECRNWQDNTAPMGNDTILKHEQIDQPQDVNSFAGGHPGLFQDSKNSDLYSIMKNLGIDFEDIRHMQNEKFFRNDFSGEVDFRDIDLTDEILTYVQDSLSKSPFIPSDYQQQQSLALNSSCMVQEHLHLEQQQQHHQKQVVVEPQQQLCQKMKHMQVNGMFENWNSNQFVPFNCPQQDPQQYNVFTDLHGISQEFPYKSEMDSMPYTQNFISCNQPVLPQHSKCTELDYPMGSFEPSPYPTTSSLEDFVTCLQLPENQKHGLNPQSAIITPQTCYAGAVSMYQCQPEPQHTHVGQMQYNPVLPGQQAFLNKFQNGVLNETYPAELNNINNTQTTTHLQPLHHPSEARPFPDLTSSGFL
Chain of Transcription factor E2F1 (Homo sapiens) (Q01094 whole entry, looked up): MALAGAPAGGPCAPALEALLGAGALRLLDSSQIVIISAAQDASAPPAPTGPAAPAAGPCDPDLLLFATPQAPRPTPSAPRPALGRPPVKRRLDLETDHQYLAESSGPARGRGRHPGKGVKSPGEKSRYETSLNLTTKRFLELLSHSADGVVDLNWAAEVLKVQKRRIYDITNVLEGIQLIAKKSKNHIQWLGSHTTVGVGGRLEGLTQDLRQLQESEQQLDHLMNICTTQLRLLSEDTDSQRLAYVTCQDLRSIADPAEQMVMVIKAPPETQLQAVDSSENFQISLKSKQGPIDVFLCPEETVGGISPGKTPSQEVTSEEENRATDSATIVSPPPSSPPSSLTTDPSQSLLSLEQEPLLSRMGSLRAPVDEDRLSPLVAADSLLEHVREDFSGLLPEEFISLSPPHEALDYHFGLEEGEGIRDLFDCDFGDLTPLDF

On to `O=c1c2ccccc2oc2ccccc12`, for which the result in assay [1], in [2], in [3], in [4], in assay [5] and in assay [6] was inactive. Further, the compound was classed as inactive in assay [7], in assay [8], in assay [9], in assay [10], in assay [11] and in assay [13]. The result in assay [14], in assay [15], in assay [16] and in assay [17] was inactive. In addition, the AC50 in assay [12] was 26.4 µM (active).
As to `N#[N+]c1ccc2c(S(=O)(=O)[O-])cccc2c1O`, the compound was called inactive in [1], in assay [2], in assay [18], in assay [4], in [5] and in assay [6]. In addition, the call in assay [7], in assay [8], in assay [9], in [10], in assay [11] and in [12] was inactive. Also, the result in [13], in assay [14], in assay [15], in assay [16] and in assay [17] was inactive.
As to `CC(C)(C)c1ccc(N)cc1`, the compound was classed as inactive in assay [1], in assay [2], in assay [19], in assay [3], in assay [4] and in assay [5]. Moreover, the result in assay [20], in assay [6], in assay [7], in assay [8], in assay [9] and in assay [10] was inactive. The call in [11], in assay [13], in [14], in [15], in assay [16] and in assay [17] was inactive. Also, the AC50 in [12] was 59.9 µM (active).
Regarding `CCCCC/C=C\C/C=C\CCCCCCCC(=O)OC`, the outcome in [1], in assay [2], in assay [19], in assay [3], in [5] and in assay [7] was inactive. Moreover, the result in assay [8], in assay [9], in assay [11], in [12], in assay [13] and in assay [14] was inactive. Besides, the compound was classed as inactive in assay [15] and in assay [16]. Further, the AC50 was 132 µM (active) in assay [4], 126 µM (active) in [20], 71.2 µM (active) in assay [6] and 162 µM (active) in [17].
In the case of `O=C1CCCCCN1SSN1CCCCCC1=O`, the outcome in [2], in assay [18], in assay [19], in assay [3], in [4] and in [5] was inactive. Besides, the compound was classed as inactive in [20], in [6], in assay [7], in assay [9], in assay [11] and in assay [12]. In addition, the result in assay [13], in assay [14], in assay [15] and in assay [16] was inactive. Also, the results for the AC50 in assay [8], in assay [10] and in assay [17] were 182 µM (active), 162 µM (active) and 155 µM (active), respectively.
Take `CCCCC(CC)COC(=O)c1ccccc1O` (configuration not stated): the outcome in assay [2], in assay [18], in assay [19], in [3], in assay [4] and in assay [5] was inactive. Besides, the compound was called inactive in assay [20], in assay [6], in assay [7], in assay [8], in assay [9] and in [10]. Moreover, the compound was called inactive in assay [11], in assay [13], in assay [14], in assay [15], in assay [16] and in [17]. Also, the AC50 in assay [12] was 32.5 µM (active).
In the case of `O=c1c2ccccc2nnn1CCl`, the result in assay [2], in assay [18], in assay [19], in [4], in assay [5] and in assay [20] was inactive. For the same compound, the call in [6], in [7], in [8], in [9], in assay [10] and in assay [11] was inactive. The outcome in assay [12], in assay [13], in assay [14], in assay [15], in assay [16] and in assay [17] was inactive.
